# Results from ChEMBL document CHEMBL1961873, “Compounds: GSK PKIS; Assays: Nanosyn kinase panel” (2012).
# Legend:
# [1] = target: 5'-AMP-activated protein kinase catalytic subunit alpha-2 (Homo sapiens) (UniProt P54646); details: at 1 µM
# [2] = target: T1, NUAK family SNF1-like kinase 1 (Homo sapiens) (UniProt O60285); details: at 0.1 µM
# T1 sequence (whole entry): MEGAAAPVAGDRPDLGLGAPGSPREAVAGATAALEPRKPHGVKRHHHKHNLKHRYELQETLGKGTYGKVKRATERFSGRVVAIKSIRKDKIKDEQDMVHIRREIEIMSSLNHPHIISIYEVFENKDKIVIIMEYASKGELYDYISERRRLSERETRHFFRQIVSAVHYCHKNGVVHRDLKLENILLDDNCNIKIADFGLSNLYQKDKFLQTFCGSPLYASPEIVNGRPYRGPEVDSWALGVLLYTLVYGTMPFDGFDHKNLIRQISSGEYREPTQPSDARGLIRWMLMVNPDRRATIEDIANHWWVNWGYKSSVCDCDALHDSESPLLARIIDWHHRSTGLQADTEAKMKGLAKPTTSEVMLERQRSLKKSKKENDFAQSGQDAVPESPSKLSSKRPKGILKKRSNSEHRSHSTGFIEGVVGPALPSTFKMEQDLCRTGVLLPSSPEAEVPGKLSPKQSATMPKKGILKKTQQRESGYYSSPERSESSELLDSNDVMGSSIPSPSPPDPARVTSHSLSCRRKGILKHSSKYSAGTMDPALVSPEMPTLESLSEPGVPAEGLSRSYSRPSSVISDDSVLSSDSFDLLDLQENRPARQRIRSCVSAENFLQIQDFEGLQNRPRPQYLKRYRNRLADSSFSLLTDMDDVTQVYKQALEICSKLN
# [3] = target: T1, NUAK family SNF1-like kinase 1 (Homo sapiens); details: at 1 µM
# [4] = target: T2, Serine/threonine-protein kinase BRSK1 (Homo sapiens) (UniProt Q8TDC3); details: at 0.1 µM
# T2 sequence (whole entry): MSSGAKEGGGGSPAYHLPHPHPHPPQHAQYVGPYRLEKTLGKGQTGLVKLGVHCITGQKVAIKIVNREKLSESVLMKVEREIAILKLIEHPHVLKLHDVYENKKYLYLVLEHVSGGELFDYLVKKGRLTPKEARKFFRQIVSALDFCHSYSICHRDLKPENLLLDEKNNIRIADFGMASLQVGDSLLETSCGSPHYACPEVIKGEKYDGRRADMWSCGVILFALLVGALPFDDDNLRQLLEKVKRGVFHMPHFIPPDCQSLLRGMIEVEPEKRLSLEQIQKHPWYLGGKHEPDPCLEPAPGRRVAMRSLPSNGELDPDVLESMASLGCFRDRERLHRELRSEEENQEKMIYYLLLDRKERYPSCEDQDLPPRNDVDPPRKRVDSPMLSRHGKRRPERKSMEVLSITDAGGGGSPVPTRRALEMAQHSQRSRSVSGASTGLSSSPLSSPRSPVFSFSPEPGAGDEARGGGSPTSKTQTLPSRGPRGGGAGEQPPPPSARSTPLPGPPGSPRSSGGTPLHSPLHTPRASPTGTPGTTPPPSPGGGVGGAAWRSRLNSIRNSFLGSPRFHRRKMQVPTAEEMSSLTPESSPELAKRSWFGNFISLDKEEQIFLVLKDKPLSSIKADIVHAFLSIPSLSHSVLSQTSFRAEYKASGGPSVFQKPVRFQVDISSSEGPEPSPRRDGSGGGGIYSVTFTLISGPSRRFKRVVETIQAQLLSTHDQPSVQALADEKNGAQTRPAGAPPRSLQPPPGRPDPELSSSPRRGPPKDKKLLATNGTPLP
# [5] = target: T2, Serine/threonine-protein kinase BRSK1 (Homo sapiens); details: at 1 µM
# [6] = target: T3, Serine/threonine-protein kinase BRSK2 (Homo sapiens) (UniProt Q8IWQ3); details: at 0.1 µM
# T3 sequence (whole entry): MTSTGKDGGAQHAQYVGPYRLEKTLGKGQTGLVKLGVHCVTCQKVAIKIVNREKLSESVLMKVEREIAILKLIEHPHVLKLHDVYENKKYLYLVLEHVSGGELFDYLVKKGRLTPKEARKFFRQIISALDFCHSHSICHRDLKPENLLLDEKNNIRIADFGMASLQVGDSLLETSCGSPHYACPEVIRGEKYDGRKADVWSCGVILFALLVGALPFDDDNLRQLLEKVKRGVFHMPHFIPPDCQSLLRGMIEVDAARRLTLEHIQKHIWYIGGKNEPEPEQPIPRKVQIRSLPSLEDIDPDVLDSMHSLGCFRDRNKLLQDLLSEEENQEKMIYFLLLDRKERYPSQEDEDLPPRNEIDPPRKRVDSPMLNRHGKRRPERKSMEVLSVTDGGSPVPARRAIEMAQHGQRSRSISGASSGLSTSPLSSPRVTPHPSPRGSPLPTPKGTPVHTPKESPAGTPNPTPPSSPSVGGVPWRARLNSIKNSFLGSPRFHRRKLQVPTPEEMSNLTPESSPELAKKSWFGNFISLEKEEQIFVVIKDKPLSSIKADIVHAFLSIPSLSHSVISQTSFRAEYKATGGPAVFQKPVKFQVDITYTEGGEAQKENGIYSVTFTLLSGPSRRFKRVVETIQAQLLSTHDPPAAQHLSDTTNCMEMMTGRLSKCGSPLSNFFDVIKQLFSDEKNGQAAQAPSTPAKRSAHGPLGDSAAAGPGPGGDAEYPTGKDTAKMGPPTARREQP
# [7] = target: T3, Serine/threonine-protein kinase BRSK2 (Homo sapiens); details: at 1 µM
# [8] = target: Calcium/calmodulin-dependent protein kinase type 1D (Homo sapiens) (UniProt Q8IU85); details: at 0.1 µM
# [9] = target: Calcium/calmodulin-dependent protein kinase type 1D (Homo sapiens) (UniProt Q8IU85); details: at 1 µM
# [10] = target: Calcium/calmodulin-dependent protein kinase type II subunit alpha (Homo sapiens) (UniProt Q9UQM7); details: at 0.1 µM
# [11] = target: Calcium/calmodulin-dependent protein kinase type II subunit alpha (Homo sapiens) (UniProt Q9UQM7); details: at 1 µM
# [12] = target: Calcium/calmodulin-dependent protein kinase type II subunit delta (Homo sapiens) (UniProt Q13557); details: at 0.1 µM
# [13] = target: Calcium/calmodulin-dependent protein kinase type II subunit delta (Homo sapiens) (UniProt Q13557); details: at 1 µM
# [14] = target: T4, Calcium/calmodulin-dependent protein kinase type IV (Homo sapiens) (UniProt Q16566); details: at 0.1 µM
# T4 sequence (whole entry): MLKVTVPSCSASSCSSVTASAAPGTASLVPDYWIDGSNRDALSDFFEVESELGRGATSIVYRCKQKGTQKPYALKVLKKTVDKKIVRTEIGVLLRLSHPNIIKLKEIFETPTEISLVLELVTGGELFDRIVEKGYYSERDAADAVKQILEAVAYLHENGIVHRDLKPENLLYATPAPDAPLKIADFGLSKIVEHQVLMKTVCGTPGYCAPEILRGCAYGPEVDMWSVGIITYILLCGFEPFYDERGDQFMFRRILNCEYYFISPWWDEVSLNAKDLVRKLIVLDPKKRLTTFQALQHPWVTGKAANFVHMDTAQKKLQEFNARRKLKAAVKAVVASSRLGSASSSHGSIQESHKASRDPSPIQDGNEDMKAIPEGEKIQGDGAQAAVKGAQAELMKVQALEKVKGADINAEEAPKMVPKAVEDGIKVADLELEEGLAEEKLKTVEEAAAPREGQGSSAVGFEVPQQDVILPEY
# [15] = target: T4, Calcium/calmodulin-dependent protein kinase type IV (Homo sapiens); details: at 1 µM
# [16] = target: T5, Serine/threonine-protein kinase Chk1 (Homo sapiens) (UniProt O14757); details: at 0.1 µM
# T5 sequence (whole entry): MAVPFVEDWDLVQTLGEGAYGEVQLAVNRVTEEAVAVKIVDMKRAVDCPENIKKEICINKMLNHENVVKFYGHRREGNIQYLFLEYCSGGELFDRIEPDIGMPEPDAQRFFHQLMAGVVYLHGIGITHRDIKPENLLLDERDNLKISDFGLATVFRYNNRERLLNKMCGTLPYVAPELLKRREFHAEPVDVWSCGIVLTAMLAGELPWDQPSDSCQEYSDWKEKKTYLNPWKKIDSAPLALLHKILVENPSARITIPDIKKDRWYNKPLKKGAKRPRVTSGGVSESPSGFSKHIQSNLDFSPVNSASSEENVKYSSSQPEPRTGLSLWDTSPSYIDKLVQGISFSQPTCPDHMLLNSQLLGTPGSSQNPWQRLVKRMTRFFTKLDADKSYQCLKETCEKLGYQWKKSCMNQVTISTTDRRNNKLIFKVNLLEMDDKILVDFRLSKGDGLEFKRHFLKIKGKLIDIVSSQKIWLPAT
# [17] = target: T5, Serine/threonine-protein kinase Chk1 (Homo sapiens); details: at 1 µM
# [18] = target: Serine/threonine-protein kinase Chk2 (Homo sapiens) (UniProt O96017); details: at 0.1 µM
# [19] = target: Serine/threonine-protein kinase Chk2 (Homo sapiens) (UniProt O96017); details: at 1 µM
# [20] = target: Death-associated protein kinase 1 (Homo sapiens) (UniProt P53355); details: at 0.1 µM;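 further: reported figure is the mean inhibition of DAPK1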
# Death-associated protein kinase 1 (Homo sapiens), sequence (P53355 whole entry, looked up): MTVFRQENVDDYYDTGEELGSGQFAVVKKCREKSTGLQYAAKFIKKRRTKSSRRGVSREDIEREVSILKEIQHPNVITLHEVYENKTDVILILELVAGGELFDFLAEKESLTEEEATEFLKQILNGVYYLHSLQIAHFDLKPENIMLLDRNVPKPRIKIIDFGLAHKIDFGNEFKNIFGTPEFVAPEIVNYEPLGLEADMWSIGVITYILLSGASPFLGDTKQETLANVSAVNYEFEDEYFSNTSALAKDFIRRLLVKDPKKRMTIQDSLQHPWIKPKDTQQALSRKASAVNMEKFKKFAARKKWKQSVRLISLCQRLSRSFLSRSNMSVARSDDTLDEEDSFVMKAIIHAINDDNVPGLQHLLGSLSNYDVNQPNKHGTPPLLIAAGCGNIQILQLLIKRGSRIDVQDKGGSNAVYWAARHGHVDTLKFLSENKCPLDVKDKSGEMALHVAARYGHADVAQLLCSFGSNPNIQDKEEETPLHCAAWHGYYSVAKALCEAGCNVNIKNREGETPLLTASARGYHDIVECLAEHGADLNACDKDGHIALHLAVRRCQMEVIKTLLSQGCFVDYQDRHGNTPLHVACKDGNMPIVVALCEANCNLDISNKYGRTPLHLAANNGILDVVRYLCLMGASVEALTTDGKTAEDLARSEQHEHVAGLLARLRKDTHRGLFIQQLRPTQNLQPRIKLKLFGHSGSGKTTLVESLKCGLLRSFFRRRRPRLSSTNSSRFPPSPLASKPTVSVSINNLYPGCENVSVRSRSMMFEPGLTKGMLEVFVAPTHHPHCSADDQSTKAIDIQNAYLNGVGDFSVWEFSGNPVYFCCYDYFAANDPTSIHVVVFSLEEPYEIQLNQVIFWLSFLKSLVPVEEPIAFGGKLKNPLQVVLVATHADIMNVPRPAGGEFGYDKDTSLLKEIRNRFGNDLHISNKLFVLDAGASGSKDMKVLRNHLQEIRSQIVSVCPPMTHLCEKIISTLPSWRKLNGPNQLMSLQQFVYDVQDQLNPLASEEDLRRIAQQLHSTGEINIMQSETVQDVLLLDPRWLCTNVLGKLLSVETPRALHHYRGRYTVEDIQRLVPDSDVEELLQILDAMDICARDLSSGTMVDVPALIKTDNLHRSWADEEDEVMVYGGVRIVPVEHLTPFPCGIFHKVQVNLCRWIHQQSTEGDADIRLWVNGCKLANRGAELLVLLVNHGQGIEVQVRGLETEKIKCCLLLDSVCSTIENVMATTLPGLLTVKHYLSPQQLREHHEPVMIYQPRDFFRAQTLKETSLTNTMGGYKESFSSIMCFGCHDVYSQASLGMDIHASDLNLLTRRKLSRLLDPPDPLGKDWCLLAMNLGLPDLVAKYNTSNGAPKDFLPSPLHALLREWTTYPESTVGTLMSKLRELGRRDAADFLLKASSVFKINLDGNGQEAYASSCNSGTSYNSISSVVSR
# Calcium/calmodulin-dependent protein kinase type 1D (Homo sapiens), sequence (Q8IU85 whole entry, looked up): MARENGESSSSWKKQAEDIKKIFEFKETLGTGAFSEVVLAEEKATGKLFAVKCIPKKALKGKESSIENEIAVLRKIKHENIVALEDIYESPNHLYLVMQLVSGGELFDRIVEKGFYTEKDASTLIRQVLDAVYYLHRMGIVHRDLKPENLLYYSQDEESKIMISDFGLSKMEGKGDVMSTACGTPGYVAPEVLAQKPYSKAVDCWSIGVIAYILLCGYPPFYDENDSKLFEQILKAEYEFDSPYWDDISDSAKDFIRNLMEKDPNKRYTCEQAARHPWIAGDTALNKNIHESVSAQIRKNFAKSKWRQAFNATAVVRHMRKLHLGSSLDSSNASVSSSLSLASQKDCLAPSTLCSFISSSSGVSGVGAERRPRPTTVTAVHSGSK
# 5'-AMP-activated protein kinase catalytic subunit alpha-2 (Homo sapiens), sequence (P54646 whole entry, looked up): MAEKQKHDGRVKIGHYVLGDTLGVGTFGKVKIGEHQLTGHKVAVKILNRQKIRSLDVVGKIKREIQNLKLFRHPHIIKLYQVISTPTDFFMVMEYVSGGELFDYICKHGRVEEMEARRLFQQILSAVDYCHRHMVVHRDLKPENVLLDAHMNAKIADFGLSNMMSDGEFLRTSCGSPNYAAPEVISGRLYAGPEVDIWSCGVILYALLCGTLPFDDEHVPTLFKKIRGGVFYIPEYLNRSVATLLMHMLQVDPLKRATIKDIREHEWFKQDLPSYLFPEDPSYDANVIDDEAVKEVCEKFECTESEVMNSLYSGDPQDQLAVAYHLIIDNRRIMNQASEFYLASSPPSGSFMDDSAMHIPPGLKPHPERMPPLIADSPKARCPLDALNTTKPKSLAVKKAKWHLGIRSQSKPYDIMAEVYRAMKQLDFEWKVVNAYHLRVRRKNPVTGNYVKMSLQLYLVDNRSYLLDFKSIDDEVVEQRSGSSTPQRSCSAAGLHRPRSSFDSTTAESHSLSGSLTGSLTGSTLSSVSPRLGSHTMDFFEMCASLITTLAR
# Calcium/calmodulin-dependent protein kinase type II subunit delta (Homo sapiens), sequence (Q13557 whole entry): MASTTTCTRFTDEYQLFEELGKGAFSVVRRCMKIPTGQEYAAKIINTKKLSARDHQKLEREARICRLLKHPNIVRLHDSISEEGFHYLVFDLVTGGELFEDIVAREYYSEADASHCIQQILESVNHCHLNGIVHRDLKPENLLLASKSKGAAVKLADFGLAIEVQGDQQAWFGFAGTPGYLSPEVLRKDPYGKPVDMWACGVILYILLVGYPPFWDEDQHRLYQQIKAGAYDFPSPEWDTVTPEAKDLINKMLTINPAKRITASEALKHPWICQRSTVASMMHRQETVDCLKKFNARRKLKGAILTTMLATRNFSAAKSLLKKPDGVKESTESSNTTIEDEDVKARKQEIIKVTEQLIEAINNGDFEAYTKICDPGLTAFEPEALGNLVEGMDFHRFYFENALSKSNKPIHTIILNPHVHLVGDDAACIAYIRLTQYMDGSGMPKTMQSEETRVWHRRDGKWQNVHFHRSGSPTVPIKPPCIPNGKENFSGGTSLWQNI
# Serine/threonine-protein kinase Chk2 (Homo sapiens), sequence (O96017 whole entry): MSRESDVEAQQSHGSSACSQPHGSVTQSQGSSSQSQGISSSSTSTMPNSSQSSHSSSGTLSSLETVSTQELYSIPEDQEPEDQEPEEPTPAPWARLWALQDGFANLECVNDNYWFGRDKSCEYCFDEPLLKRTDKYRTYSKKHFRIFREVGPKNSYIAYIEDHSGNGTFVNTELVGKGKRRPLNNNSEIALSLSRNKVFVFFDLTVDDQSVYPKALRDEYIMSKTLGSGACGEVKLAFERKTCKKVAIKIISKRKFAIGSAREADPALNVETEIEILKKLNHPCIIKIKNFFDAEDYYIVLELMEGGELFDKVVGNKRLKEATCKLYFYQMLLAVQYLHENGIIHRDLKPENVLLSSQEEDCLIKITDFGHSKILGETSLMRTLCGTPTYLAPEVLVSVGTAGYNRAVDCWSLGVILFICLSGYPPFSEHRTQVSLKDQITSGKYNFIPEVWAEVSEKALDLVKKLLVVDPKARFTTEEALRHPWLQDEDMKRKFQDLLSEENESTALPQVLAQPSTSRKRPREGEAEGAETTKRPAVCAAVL
# Calcium/calmodulin-dependent protein kinase type II subunit alpha (Homo sapiens), sequence (Q9UQM7 whole entry): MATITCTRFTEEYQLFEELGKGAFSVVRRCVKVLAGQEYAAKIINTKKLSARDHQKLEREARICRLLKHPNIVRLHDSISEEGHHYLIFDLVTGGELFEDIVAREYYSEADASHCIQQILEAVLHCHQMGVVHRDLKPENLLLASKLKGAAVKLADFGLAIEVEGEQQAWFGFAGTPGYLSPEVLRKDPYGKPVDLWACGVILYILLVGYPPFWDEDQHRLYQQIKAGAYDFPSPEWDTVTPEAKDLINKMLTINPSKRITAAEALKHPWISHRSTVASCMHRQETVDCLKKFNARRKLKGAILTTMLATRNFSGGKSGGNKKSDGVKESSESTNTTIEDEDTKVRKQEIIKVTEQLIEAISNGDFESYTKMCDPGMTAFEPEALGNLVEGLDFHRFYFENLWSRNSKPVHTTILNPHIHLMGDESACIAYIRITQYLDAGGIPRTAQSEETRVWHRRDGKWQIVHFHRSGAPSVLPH
SMILES,inhibition [1],inhibition [2],inhibition [3],inhibition [4],inhibition [5],inhibition [6],inhibition [7],inhibition [8],inhibition [9],inhibition [10],inhibition [11],inhibition [12],inhibition [13],inhibition [14],inhibition [15],inhibition [16],inhibition [17],inhibition [18],inhibition [19],inhibition [20]
COc1cc(/C=N/Nc2ncnc3[nH]ncc23)ccc1O,20.2%,6.98%,27.6%,1.12%,18%,4.62%,22.9%,1.07%,5.49%,2.62%,5.41%,2.57%,11.4%,-0.14%,-0.84%,26.1%,66.1%,4.23%,23.8%,4.22%
COc1cc2ncn(-c3cc(OCc4ccccc4C(F)(F)F)c(C(=O)N(C)C)s3)c2cc1OC,1.18%,1.04%,14.8%,-0.38%,2.7%,0.49%,8.59%,-0.9%,0.6%,-1.75%,-0.49%,-1.72%,1.17%,0.72%,3.28%,-1.48%,1.32%,-0.7%,-0.07%,-0.75%
CCN(CC)S(=O)(=O)c1ccc(OC)c(Nc2ncc(-c3ccccc3)o2)c1,0.95%,5.96%,3.38%,-0.07%,0.94%,3.36%,6.08%,0.13%,-0.06%,3.02%,6.08%,2.08%,8.27%,-0.4%,-1.66%,1.49%,2.79%,-0.98%,2.66%,4%
CCn1c(-c2nonc2N)nc2ccccc21,4.49%,1.56%,10.1%,2.54%,8.27%,1.85%,9.49%,1.89%,2.35%,4.29%,5.38%,4.24%,4.89%,-0.37%,1.93%,6.35%,4.95%,0.53%,1.9%,4.46%
CS(=O)(=O)CCNCc1ccc(-c2ccc3ncnc(Nc4ccc(OCc5ccccc5)c(C(F)(F)F)c4)c3c2)o1,3.87%,-0.55%,-0.02%,0.14%,4.02%,3.18%,4.31%,0.11%,4.44%,2.86%,-1.78%,1.83%,1.77%,-0.46%,-1.2%,8.46%,10.8%,7.47%,7.84%,12.8%
Nc1ncc(-c2cccc(S(N)(=O)=O)c2)c2scc(-c3ccc(F)c(Cl)c3)c12,4.34%,0.82%,2.44%,1.61%,5.62%,3.28%,6.56%,1.24%,0.88%,3.36%,0.53%,3.74%,2.95%,1.75%,1.03%,5.24%,2.44%,3.46%,7.7%,5.41%
COc1cccc(-c2c[nH]c3c(N/N=C/c4ccncc4)ncnc23)c1,7.68%,4.85%,38.5%,3.83%,21.4%,4.82%,29.8%,2.11%,4.07%,3.48%,6.66%,3.84%,15.2%,1.55%,4.18%,7.71%,11.3%,5.73%,6.91%,9.18%
